The results in this text go back to PubChem BioAssay AID1259417 (TB Discovery Research, Infectious Disease Research Institute, 2018).

The campaign covered roughly 1,100 compounds. About 760 (69%) were called active. How the calls were made is not given here. The set was probably picked from earlier hits. Some of the results follow.

The test is described as follows: M. tuberculosis growth inhibition, HTS (AID 1259417).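 Further: bacteria grown with compound for 5 days at 37 °C.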 As to conditions: stronger effect = higher value, concentration not given here.
Where [1] appears, read: M. tuberculosis DsRed fluorescence growth inhibition.
The mark [2] stands for this setting: M. tuberculosis growth inhibition.

Usually inhibition stands for the change of the read-out against control, counted positive when it falls. As for `CCc1cc(I)ccc1NC(=O)c1ccc([N+](=O)[O-])o1`, the inhibition by setting is: under setting [1], 98% (active); under setting [2], 98.3%.

As to `CCOC(=O)CSc1ccc(-c2nc3cc(C)c(C)cc3[nH]2)cn1`, the inhibition was 94.3% (active) under setting [1] and 96% under setting [2].

Consider `O=C(NCCc1c[nH]c2ccccc12)c1cc2ccccc2oc1=O`, for which the inhibition under setting [1] was 99.2% (active) and the inhibition under setting [2] came out at 96%.

As for `COCCCNC(=O)c1c(NC(=O)c2ccccc2OC)sc2c1CCCC2`, the inhibition is 2.12% (inactive) under setting [1] and -22.4% under setting [2].

`CCOC(=O)c1c(CSc2ccccc2)n(-c2ccccc2)c2ccc(O)c(CN(C)C)c12`: the inhibition is, setting by setting: under setting [1], 92.7% (active); under setting [2], 91.9%.

In the case of `N#Cc1ccccc1NC(=O)CSc1nc2cc3ccccc3cc2[nH]1`, the inhibition is 2.65% (inactive) under setting [1] and 10.4% under setting [2].

`O=C1c2cccc3cccc(c23)C(=O)N1c1ccc2[nH]c(=O)[nH]c2c1`: the inhibition was 36.4% (active) under setting [1] and 63.9% under setting [2].

With `Cc1nc(SCc2csc(C)n2)c2c3c(sc2n1)CCCC3`, the inhibition is, setting by setting: under setting [1], 13.5% (inactive); under setting [2], -7.63%.

As for `O=C(Nc1ccccc1-c1ccccc1)C(Cl)(Cl)Cl`, the inhibition under setting [1] is 100% (active) and the inhibition under setting [2] was found to be 99.6%.

Consider `CCOC(=O)COc1ccc(S(=O)(=O)Nc2ccc(C)c(C)c2)cc1`, for which the inhibition is -1.13% (inactive) under setting [1] and 22% under setting [2].

With `CCOC(=O)CNC(=O)CSc1nc(-c2ccccc2)ns1`, the inhibition runs as follows: under setting [1], 85.8% (active); under setting [2], 65.5%.

Turning to `Cc1[nH]c2ccccc2c1SCCNC(=O)c1cc2ccccc2oc1=O`, the inhibition under setting [1] is 5.93% (inactive) and the inhibition under setting [2] was 16.9%.

For the molecule `CCC(C)c1ccc(O)c(NC(=S)NC(=O)c2cccnc2)c1` (stereo unspecified), the inhibition by setting is: under setting [1], 99.4% (active); under setting [2], 99.7%.

In the case of `C[n+]1c2n(c3ccccc31)N=C(c1cc(C(C)(C)C)c(O)c(C(C)(C)C)c1)CS2`, the inhibition under setting [1] was -2.19% (inactive) and the inhibition under setting [2] was 3.98%.

Take `COC(=O)CSc1ccc(C#N)c(SCC(=O)OC)c1`: the inhibition under setting [1] is -1.74% (active) and the inhibition under setting [2] was determined as 42.7%.

Regarding `COc1ccccc1-c1nnc(Nc2nc3c(F)cccc3s2)o1`, the inhibition was 30.8% (active) under setting [1] and 84.8% under setting [2].

Take `CCCCOc1ccc(C(=O)Nc2nnc(-c3ccco3)o2)cc1`: the inhibition was 44.2% (active) under setting [1] and 26% under setting [2].

On to `CSc1ccc(C(CC(=O)c2ccccc2)Nc2ccc(F)cc2)cc1` (stereo unspecified), for which the inhibition runs as follows: under setting [1], 19.6% (inactive); under setting [2], 21.6%.

For `CCOc1cc(CNC23CC4CC(CC(C4)C2)C3)ccc1OCc1cccs1`, the inhibition under setting [1] is 99.7% (active) and the inhibition under setting [2] came out at 95.9%.

Take `COC(=O)c1c(NC(=O)c2c(F)c(F)c(F)c(F)c2F)sc2c1CCC2`: the inhibition reads like this: under setting [1], 98.2% (active); under setting [2], 95.8%.

On to `O=c1nc2c(O)cccn2c2c1c(=O)[nH]c1ccccc12`, for which the inhibition under setting [1] is -3.23% (inactive) and the inhibition under setting [2] was -27.6%.

Turning to `CCOc1ccc(OCC(=O)Nc2cc(C)cc(C)c2)cc1`, the inhibition under setting [1] is 2.08% (active) and the inhibition under setting [2] was 38.4%.

As for `CC12CCC(C(=O)Oc3cccc4cccnc34)(CC1=O)C2(C)C` (stereo unspecified), the inhibition is 101% (active) under setting [1] and 100% under setting [2].
